According to publication PMC4336329 (PLoS ONE, 2015):
In all, about 310,000 compounds went through this assay and about 14,000 (4.5%) showed an effect of 50% or more. The effect is printed as a negative number. Many of the other results were omitted from the sample, so strong results are more common in it than they were.

biological target: human ether-à-go-go-related gene (hERG) potassium channel (human, UniProt Q12809); experiment: primary screen, population patch clamp on CHO cells stably expressing hERG; higher = less effect of the substance
Sequence (Q12809 whole entry, looked up): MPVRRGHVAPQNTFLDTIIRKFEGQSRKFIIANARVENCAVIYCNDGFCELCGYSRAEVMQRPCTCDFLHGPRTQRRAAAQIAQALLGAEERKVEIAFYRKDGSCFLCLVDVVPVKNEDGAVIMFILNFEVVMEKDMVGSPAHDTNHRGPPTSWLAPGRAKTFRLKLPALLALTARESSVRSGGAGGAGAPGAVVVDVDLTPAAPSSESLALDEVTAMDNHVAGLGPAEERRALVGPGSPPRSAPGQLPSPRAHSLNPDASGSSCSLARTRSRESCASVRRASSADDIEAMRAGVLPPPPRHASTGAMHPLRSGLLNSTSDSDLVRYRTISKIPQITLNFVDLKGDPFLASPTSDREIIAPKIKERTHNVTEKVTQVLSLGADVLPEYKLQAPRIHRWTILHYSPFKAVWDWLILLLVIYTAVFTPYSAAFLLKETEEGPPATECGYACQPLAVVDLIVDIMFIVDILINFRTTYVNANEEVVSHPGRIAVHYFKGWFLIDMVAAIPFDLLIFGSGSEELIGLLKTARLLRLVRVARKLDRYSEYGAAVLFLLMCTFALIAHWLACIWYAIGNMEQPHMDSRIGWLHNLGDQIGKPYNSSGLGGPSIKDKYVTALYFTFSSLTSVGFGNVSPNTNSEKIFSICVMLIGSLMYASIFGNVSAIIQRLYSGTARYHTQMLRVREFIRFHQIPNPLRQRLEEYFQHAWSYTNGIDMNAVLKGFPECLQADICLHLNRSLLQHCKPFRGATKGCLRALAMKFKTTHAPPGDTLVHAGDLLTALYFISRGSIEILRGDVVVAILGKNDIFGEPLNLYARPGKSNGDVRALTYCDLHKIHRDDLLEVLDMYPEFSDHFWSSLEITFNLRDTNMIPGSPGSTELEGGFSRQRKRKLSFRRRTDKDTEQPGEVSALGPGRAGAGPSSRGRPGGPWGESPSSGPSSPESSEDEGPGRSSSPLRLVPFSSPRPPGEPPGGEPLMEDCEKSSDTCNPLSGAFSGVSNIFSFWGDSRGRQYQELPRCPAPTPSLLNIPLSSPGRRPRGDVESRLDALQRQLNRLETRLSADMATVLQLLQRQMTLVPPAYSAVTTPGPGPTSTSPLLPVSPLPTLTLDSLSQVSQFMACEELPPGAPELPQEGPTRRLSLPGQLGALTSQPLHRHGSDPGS
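Also: peak tail current of the secondary pulse compared with the same well before compound.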

Structure (SMILES) | hERG current change (%, negative = inhibition) at 10uM [%]
Cc1ccc(CN(C(=O)Cn2nnc3ccccc32)C(C(=O)NCc2ccco2)c2cccs2)cc1 (stereo not shown) | -23.1
CC(C)(C)NCCOCCOc1ccc(Cl)cc1C(C)(C)C.O=C(O)C(=O)O | 0.207
CCn1c(C)nc2cc(C(=O)OC)ccc21 | 14.3
COc1cccc(-c2ccc(NC(=O)C3CCCN(Cc4cnc(N(C)C)s4)C3)cc2)c1 (stereo not shown) | 8.97
Cl.Fc1ccc(-c2ccc(CNCc3ccccn3)o2)cc1 | -25.4
O=C(O)CC1(CC(=O)Nc2cc(C(F)(F)F)cc(C(F)(F)F)c2)CCCCC1 | 18.6
O=C(COc1ccccc1)Nc1nc2cc3c(cc2s1)OCCO3 | 7.49
CN=C1c2c(-c3ccccc3)c3cc(OC)ccc3n2CCN1C.Cl | -62.6
O=C(Nn1c(-c2ccccc2)nc2ccccc2c1=O)c1ccco1 | 3.87
CCCn1c(O)c(/C=C2\C=NN=C2c2ccccc2)sc1=S | 7.93
Cc1ccc(Nc2nc(N)nc(CN3CCN(C(=O)c4ccco4)CC3)n2)cc1Cl | -74
O=S(=O)(c1cccc(Cl)c1)N1CCC(c2nc3ccccc3[nH]2)CC1 | 2.21
Cc1ccn2c(-c3csc(NCc4ccccc4)n3)c(C)nc2c1.Cl | -72.4
Cc1ccc(CC(=O)O/N=C(\N)Cc2ccc([N+](=O)[O-])cc2)cc1 | 0.827
O=C(NCCCCO)c1ccc2c3c(cccc13)CC2 | 7.52
C/C=C/c1ccc(OCCCCNCc2ccco2)c(OC)c1.O=C(O)C(=O)O | -72.9
Cc1cc([N+](=O)[O-])nn1CC(=O)Nc1cnc2ccccc2c1 | -81.1
Cc1ccc(CN2CC(C(=O)N3CCN(S(=O)(=O)c4cccc(F)c4)CC3)CC2=O)cc1 (stereo not shown) | -32.6
CCC(C)NCCOCCSc1ccc(Cl)cc1.O=C(O)C(=O)O (stereo not shown) | -46.9
COc1cc(CNCCNCC(C)O)ccc1OCc1ccc(Cl)nc1 (stereo not shown) | -8.7
Cc1cc(=O)n2nc(N3CCC(C(=O)NCCc4ccc(Cl)cc4)CC3)sc2n1 | -54.5
CC(=O)Nc1ccc(OCC(O)CN2C(C)CCCC2C)cc1.Cl (stereo not shown) | 19.1

Structure (SMILES) | hERG current change (%, negative = inhibition) at 10uM [%]
C=CCn1c(SCC(=O)NCc2ccco2)nc2sc(C)c(C)c2c1=O | 3.62
Cc1ccc(N2CC(C(=O)NCCc3ccc(S(N)(=O)=O)cc3)CC2=O)cc1 (stereo not shown) | 22.5
COc1ccc2[nH]c3c(c2c1)CCN=C3C | -18.2
O=C(CN1C(=O)C2CC=CCC2C1=O)Nc1ccc(S(=O)(=O)NC2=NCCCCC2)cc1 (stereo not shown) | 1.02
COc1ccc(CN(C(=O)c2cnccn2)C(C(=O)NC(C)(C)C)c2cc(OC)c(OC)c(OC)c2)cc1 (stereo not shown) | 1.58
COc1ccc(NC(=O)c2ccc(Cl)nc2)cc1S(=O)(=O)N1CCOCC1 | -10.5
O=C(O)CCn1c(-c2ccccc2)cc2c1CCCC2=O | 14.1
O=C(c1ccc(Cl)cc1Cl)N1CCC(C(=O)N2CCOCC2)CC1 | 9.99
COc1ccc(-n2c(NN)nc3sc4c(c3c2=O)CCCC4)cc1 | -47.4
Cc1ccccc1C(N)c1ccncc1.Cl (stereo not shown) | 2.52
CCOC(=O)C1CCCN(c2c(N3CCN(C4CCCCC4)CC3)c(=O)c2=O)C1 (stereo not shown) | -55.8
COc1ccc(C(=O)C(CCCCC(CN(C)C)C(=O)c2ccc(OC)cc2)CN(C)C)cc1.Cl (stereo not shown) | -2.07
COc1ccc(NC(=O)CN2CCC(C(N)=O)CC2)cc1 | 2.76
CCS(=O)(=O)N1CCC(C(=O)N2CCOCC2)CC1 | 12
CCOC(=O)c1c(C)[nH]c(C(=O)N/N=C/c2ccc(OC)c(OC)c2)c1C | 12.7
CCOC(=O)c1cc(-c2ccccc2)n(CCC(=O)N2CCN(c3ccc(OC)cc3)CC2)c1C | -25.5
CCOc1cc(C)c(S(=O)(=O)Nc2ccc3cn[nH]c3c2)cc1C | 25.2
Cc1c(NC(N)=O)c(=O)n(-c2ccccc2)n1C | 3.79
O=C(NCC(c1cccs1)N1CCOCC1)c1ccc(Cl)c([N+](=O)[O-])c1 (stereo not shown) | -31.9
CCc1ccc(-c2cc(C)no2)cc1S(=O)(=O)N1CCN(c2ccccn2)CC1 | 4.29
O=C(O)c1cccc2c1NC(C(=O)O)C1CC(Sc3ccccc3[N+](=O)[O-])C(Cl)C21 (stereo not shown) | -0.458
Cn1ncc(C#N)c1/N=C/N(Cc1ccccc1)Cc1ccccc1 | -9.12

Structure (SMILES) | hERG current change (%, negative = inhibition) at 10uM [%]
O=C(CN(c1ccc2c(c1)OCCO2)S(=O)(=O)c1ccccc1)NCc1ccco1 | 4.37
Cc1ccc(-c2nc(C3CCCN(S(=O)(=O)c4ccc(C(F)(F)F)cc4)C3)no2)cc1 (stereo not shown) | 15
C/C=C/c1ccc(OCC(O)CNCC(c2ccc(OC)cc2)N(C)C)c(OC)c1.O=C(O)C(=O)O (stereo not shown) | -66.5
Cc1cccc(N2N=C(C(=O)Nc3ccc(Cl)c(S(=O)(=O)N4CCOCC4)c3)CCC2=O)c1 | -52.4
COc1ccc(/C=C2\CCc3ccccc3C2=O)cc1Cn1cccn1 | 2.14
CN1CCN(c2nc(-c3ccncc3)nc3ccccc23)CC1 | -67.4
COc1ccccc1/C=C/CN1CCCC(CCC(=O)NCc2ccc(F)c(F)c2)C1 (stereo not shown) | -70
Cc1[nH]c2ccccc2c1C(c1ccccn1)N1CCC(C(N)=O)CC1 (stereo not shown) | -11.4
OCC1(Cc2ccc(F)cc2)CCCN(CCc2ccccc2)C1 (stereo not shown) | -45.5
CCN1CCN(Cc2cc(=O)oc3cc(C)cc(C)c23)CC1 | -68.1
Oc1ccc(CCc2n[nH]c(=S)n2-c2ccc(F)cc2)cc1 | -22.2
Nn1c(CSc2nc3ccccc3o2)nnc1CSc1nc2ccccc2o1 | -22.8
Cc1cc(C)c(S(=O)(=O)Nc2ncn[nH]2)cc1C | 42.8
CCN(CC)S(=O)(=O)c1ccc2oc(Nc3ccc(OC)cc3OC)nc2c1 | 9.24
CCOC(=O)c1c(C)n(-c2ccccc2)c2ccc(O)cc12 | 13.8
C=C(C)CN1CC[C@]23c4c5ccc(O)c4O[C@H]2c2[nH]c4ccccc4c2C[C@@]3(O)C1C5.Cl.O | 4.9
CCN(C1CCCCC1)S(=O)(=O)c1ccc(C(=O)O)cc1 | 6.74
CCN(CC)S(=O)(=O)c1cccc(-c2n[nH]c(=S)n2CC(C)C)c1 | 6.22
CCC(CC)C(=O)Nc1ccc([N+](=O)[O-])cn1 | 10.8
COc1ccccc1Oc1cc(F)nc(N)n1 | 5.82
COc1cccc(NS(=O)(=O)c2ccc3c(c2)n(C)c(=O)c(=O)n3C)c1 | -6.59
Cn1c(SCc2c(F)cccc2Cl)nc2c(c1=O)SCC2 | 6.6

Structure (SMILES) | hERG current change (%, negative = inhibition) at 10uM [%]
Cn1cc(CN2CCC(C(O)CCc3ccccc3)CC2)c(-c2ccccc2F)n1 (stereo not shown) | -71.3
O=C(c1ccc(Br)cc1)N1CCN(S(=O)(=O)c2ccccc2)CC1 | -38.5
CC(C)CNc1c2c(nc3ccccc13)CCC2.Cl | -69.2
CC1CCCC(C)N1CC(O)COCc1ccccc1.Cl (stereo not shown) | 5.08
NC(=O)C1=C[C@@H](c2coc3ccccc3c2=O)C[C@@H](OCc2ccc(CO)cc2)O1 | -31
Cc1cccn2c(=O)c3cc(C#N)c(=O)n(CCCN4CCOCC4)c3nc12 | -60.7
Cc1cc(Cl)ccc1OC(C)C(=O)NN1C(=O)c2ccccc2C1=O (stereo not shown) | 20.9
O=C(CNCc1ccncc1)Nc1cc(S(=O)(=O)N2CCCCC2)ccc1Cl | -63.9
CCN1CCN(c2ccc(S(=O)(=O)N3CCOCC3)cc2NC(=O)c2ccccc2OC(F)F)CC1 | -42.5
CCOC(=O)c1c(C)n(Cc2ccco2)c2c1cc(O)c1ccccc12 | 6.11
Cc1cc(C(=O)NC2CCCN(Cc3ccc(Cl)cc3)C2)c(C)o1 (stereo not shown) | -11.9
Cn1ncc2c(Nc3cccc([N+](=O)[O-])c3)ncnc21 | 7.09
NS(=O)(=O)c1ccc(CCNC(=O)/C=C/c2ccc([N+](=O)[O-])cc2)cc1 | -69.8
O=C(O)CN1C(=O)c2ccc(Oc3ccc([N+](=O)[O-])cc3)cc2C1=O | 23.2
COc1cc(C(=O)Nc2ncccc2C)ccc1OCC(=O)N1CCOCC1 | -4.78
Cc1cccc(NC(=S)NCCc2ccc(S(N)(=O)=O)cc2)c1C | 11.4
O=C(NC(Cc1c[nH]c2ccccc12)c1nnc2n1CCCCC2)c1ccccc1 (stereo not shown) | 18.7
Cc1ncoc1C(=O)N1CCCC(C(=O)c2cccc(OC(C)C)c2)C1 (stereo not shown) | 10.3
Nc1nc2ccccc2n1CCOc1ccc(Cl)cc1 | -51.1
